In PubChem BioAssay (EPA / NIEHS):
Activity calls are given as the source filed them. The calls were made as follows: active = hit-call score of the fitted dose curve at least 0.9, where 1 is the maximum; inactive = score below 0.9.

What was measured:
Settings in all cases: mRNA level, 48 h; actives raise or lower the signal
[1] = read-out: DNA damage-inducible transcript 3 (DDIT3), DDIT3 (gene 1649); experiment: LTEA_HepaRG_DDIT3: Life Technologies and Expression Analysis (LTEA) Assay for DNA damage-inducible transcript 3 (DDIT3) using HepaRG (AID 2283488)
How it was run: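 Differentiated human HepaRG cells in serum-free induction medium were exposed in duplicate for 48 h to 8 concentrations (top 100 uM, half-log steps, 0.5% DMSO). DDIT3 mRNA measured by TaqMan qRT-PCR, normalized to ACTB/GAPDH/POLR2A; bidirectional fit versus DMSO.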

[2] = read-out: Pro-epidermal growth factor (Homo sapiens) (UniProt P01133); experiment: LTEA_HepaRG_EGF: Life Technologies and Expression Analysis (LTEA) Assay for Epidermal growth factor (EGF) using HepaRG (AID 2283489)
How it was run: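 Concentration-response mRNA assay: HepaRG cells dosed 48 h (max 100 uM, 0.5% DMSO), EGF measured by qRT-PCR and normalized to ACTB/GAPDH/POLR2A.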

[3] = read-out: Early growth response protein 1 (EGR1) transcription factor, EGR1 (gene 1958); experiment: LTEA_HepaRG_EGR1: Life Technologies and Expression Analysis (LTEA) Assay for Early growth response protein 1 (EGR1) transcription factor using HepaRG (AID 2283490)
How it was run: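 Differentiated human HepaRG cells in serum-free induction medium were exposed in duplicate for 48 h to eight concentrations (top 100 uM, half-log steps) in 0.5% DMSO. EGR1 mRNA was quantified by qRT-PCR, normalized to ACTB, GAPDH and POLR2A, and fitted bidirectionally versus DMSO.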

[4] = read-out: Ezrin (EZR), EZR (gene 7430); experiment: LTEA_HepaRG_EZR: Life Technologies and Expression Analysis (LTEA) Assay for Ezrin (EZR) using HepaRG (AID 2283491)
How it was run: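 Gain or loss of EZR mRNA is scored relative to 0.5% DMSO in human HepaRG cultures treated 48 h with test chemicals in duplicate, eight half-log concentrations from 100 uM.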

[5] = read-out: Cytochrome P450 3A7 (Homo sapiens) (UniProt P24462); experiment: LTEA_HepaRG_CYP3A7: Life Technologies and Expression Analysis (LTEA) Assay for CYP3A7 using HepaRG (AID 2283492)
How it was run: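 qRT-PCR of CYP3A7 in HepaRG lysates after 48 h treatment; concentration-response (8 points, max 100 uM) analysed bidirectionally relative to 0.5% DMSO controls.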

[6] = read-out: CYP3A5 (gene 1577); experiment: LTEA_HepaRG_CYP3A5: Life Technologies and Expression Analysis (LTEA) Assay for CYP3A5 using HepaRG (AID 2283493)
How it was run: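 Differentiated HepaRG cells in serum-free induction medium were dosed 48 h with test chemicals (8-point half-log series, top 100 uM, 0.5% DMSO, duplicate). CYP3A5 mRNA measured by qRT-PCR, normalized to ACTB, GAPDH, POLR2A; bidirectional fit versus DMSO.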

[7] = read-out: Fatty Acid-Binding Protein 1 (FABP1), FABP1 (gene 2168); experiment: LTEA_HepaRG_FABP1: Life Technologies and Expression Analysis (LTEA) Assay for Fatty Acid-Binding Protein 1 (FABP1) using HepaRG (AID 2283494)
How it was run: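 Differentiated human HepaRG cells were exposed in duplicate for 48 h in serum-free induction medium to 8-point half-log concentration series topping at 100 uM in 0.5% DMSO. FABP1 mRNA measured by TaqMan qRT-PCR, normalized to ACTB/GAPDH/POLR2A; bidirectional fit versus DMSO.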

[8] = read-out: Cytochrome P450 4A22 (Homo sapiens) (UniProt Q5TCH4); experiment: LTEA_HepaRG_CYP4A22: Life Technologies and Expression Analysis (LTEA) Assay for Cytochrome P450 4A22 (CYP4A22) using HepaRG (AID 2283495)
How it was run: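 Concentration-response (8 points, max 100 uM, 0.5% DMSO) in human HepaRG liver cells after 48 h exposure. CYP4A22 mRNA by TaqMan qRT-PCR with housekeeping-gene normalization.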

[9] = read-out: Cytochrome P450 7A1 (Homo sapiens) (UniProt P22680); experiment: LTEA_HepaRG_CYP7A1: Life Technologies and Expression Analysis (LTEA) Assay for Cytochrome P450 7A1 (CYP7A1) using HepaRG (AID 2283496)
How it was run: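 Gene expression endpoint in human HepaRG liver cells treated for 48 h with test chemicals (up to 100 uM, 0.5% DMSO). Values come from bidirectional concentration-response fitting versus DMSO.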

[10] = read-out: Glutathione S-Transferase (GSTA2), GSTA2 (gene 2939); experiment: LTEA_HepaRG_GSTA2: Life Technologies and Expression Analysis (LTEA) Assay for Glutathione S-Transferase (GSTA2) using HepaRG (AID 2283497)
How it was run: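 Human HepaRG cells, plated 48 h, then exposed in serum-free induction medium for 48 h to eight half-log concentrations up to 100 uM in 0.5% DMSO, duplicate. GSTA2 mRNA by qRT-PCR, normalized to ACTB/GAPDH/POLR2A; bidirectional fit versus DMSO.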

[11] = read-out: Glutamate-cysteine ligase catalytic (GCLC), GCLC (gene 2729); experiment: LTEA_HepaRG_GCLC: Life Technologies and Expression Analysis (LTEA) Assay for Glutamate-cysteine ligase catalytic (GCLC) using HepaRG (AID 2283498)
How it was run: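 Differentiated human HepaRG cells, plated 48 h then switched to serum-free induction medium, were exposed in duplicate for 48 h to 8 half-log concentrations topping at 100 uM in 0.5% DMSO. GCLC mRNA was quantified by qRT-PCR against ACTB, GAPDH and POLR2A.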

[12] = read-out: growth arrest and DNA damage 45 (GADD45G), GADD45G (gene 10912); experiment: LTEA_HepaRG_GADD45G: Life Technologies and Expression Analysis (LTEA) Assay for growth arrest and DNA damage 45 (GADD45G) using HepaRG (AID 2283499)
How it was run: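 Concentration-response in HepaRG: 48 h dosing, 0.5% DMSO, highest level 100 uM. GADD45G expression by qRT-PCR, normalised to endogenous controls; bidirectional fit to DMSO.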

[13] = read-out: Glutamate-cysteine ligase regulatory (GCLM), GCLM (gene 2730); experiment: LTEA_HepaRG_GCLM: Life Technologies and Expression Analysis (LTEA) Assay for Glutamate-cysteine ligase regulatory (GCLM) using HepaRG (AID 2283500)
How it was run: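 Differentiated human HepaRG cells exposed 48 h in serum-free induction medium to 8-point half-log concentrations (top 100 uM, 0.5% DMSO), in duplicate. GCLM mRNA quantified by qRT-PCR, normalized to ACTB, GAPDH, POLR2A; bidirectional fitting versus DMSO.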

[14] = read-out: Glutathione S-transferase M3 (GSTM3), GSTM3 (gene 2947); experiment: LTEA_HepaRG_GSTM3: Life Technologies and Expression Analysis (LTEA) Assay for Glutathione S-transferase M3 (GSTM3) using HepaRG (AID 2283501)
How it was run: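 Expression of GSTM3 is determined by qRT-PCR in human liver HepaRG cells treated 48 h with an 8-point half-log range from 100 uM in 0.5% DMSO.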

[15] = read-out: Heat shock 70 kDa protein 1 (HSPA1A), gene 3303; experiment: LTEA_HepaRG_HSPA1A: Life Technologies and Expression Analysis (LTEA) Assay for Heat shock 70 kDa protein 1 (HSPA1A) using HepaRG (AID 2283502)
How it was run: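 Differentiated human HepaRG cells in serum-free induction medium were exposed in duplicate for 48 h to eight concentrations (top 100 uM, half-log steps, 0.5% DMSO). HSPA1A mRNA was quantified by qRT-PCR, normalized to ACTB, GAPDH and POLR2A, and fitted bidirectionally against DMSO.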

[16] = read-out: Hypoxia-inducible factor 1-alpha (Homo sapiens) (UniProt Q16665); experiment: LTEA_HepaRG_HIF1A: Life Technologies and Expression Analysis (LTEA) Assay for Hypoxia-inducible factor 1 (HIF1A) Trancription factor using HepaRG (AID 2283503)
How it was run: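 HepaRG, 48 h exposure, 8-pt half-log series from 100 uM, 0.5% DMSO vehicle, duplicates. Readout: HIF1A transcript by qRT-PCR (Fluidigm array), housekeeping-normalised. Bidirectional curve fit vs DMSO baseline.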

[17] = read-out: 3-Hydroxy-3-Methylglutaryl-CoA Synthase 2 (HMGCS2), HMGCS2 (gene 3158); experiment: LTEA_HepaRG_HMGCS2: Life Technologies and Expression Analysis (LTEA) Assay for 3-Hydroxy-3-Methylglutaryl-CoA Synthase 2 (HMGCS2) using HepaRG (AID 2283504)
How it was run: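 This steatosis marker was read as HMGCS2 mRNA change in HepaRG cells treated 48 h with up to 100 uM chemical. Normalisation used housekeeping genes; activity in either direction was fitted relative to 0.5% DMSO vehicle.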

[18] = read-out: HGF (gene 3082); experiment: LTEA_HepaRG_HGF: Life Technologies and Expression Analysis (LTEA) Assay for Hepatocyte Growth Facto (HGF) using HepaRG (AID 2283505)
How it was run: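 Using HepaRG monolayers kept in 0.5% DMSO, chemicals were tested in duplicate over eight half-log concentrations from 100 uM for 48 h. Endpoint: HGF mRNA change relative to DMSO, normalized to ACTB/GAPDH/POLR2A.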

[19] = read-out: Insulin Like Growth Factor 1 (IGF1), IGF1 (gene 3479); experiment: LTEA_HepaRG_IGF1: Life Technologies and Expression Analysis (LTEA) Assay for Insulin Like Growth Factor 1 (IGF1) using HepaRG (AID 2283506)
How it was run: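 Differentiated human HepaRG cells were dosed for 48 h in serum-free induction medium with 0.5% DMSO, eight half-log concentrations up to 100 uM, in duplicate. IGF1 mRNA was quantified by qRT-PCR normalized to ACTB, GAPDH, POLR2A; bidirectional fitting versus DMSO.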

[20] = read-out: Intercellular Adhesion Molecule 1 (ICAM1), ICAM1 (gene 3383); experiment: LTEA_HepaRG_ICAM1: Life Technologies and Expression Analysis (LTEA) Assay for Intercellular Adhesion Molecule 1 (ICAM1) using HepaRG (AID 2283507)
How it was run: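 Using the human liver line HepaRG, compounds are tested in duplicate over 48 h at concentrations up to 100 uM. Expression is determined by TaqMan qRT-PCR, normalized to endogenous controls, and analysed relative to 0.5% DMSO vehicle.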

Hypoxia-inducible factor 1-alpha (Homo sapiens), sequence (Q16665 whole entry, looked up): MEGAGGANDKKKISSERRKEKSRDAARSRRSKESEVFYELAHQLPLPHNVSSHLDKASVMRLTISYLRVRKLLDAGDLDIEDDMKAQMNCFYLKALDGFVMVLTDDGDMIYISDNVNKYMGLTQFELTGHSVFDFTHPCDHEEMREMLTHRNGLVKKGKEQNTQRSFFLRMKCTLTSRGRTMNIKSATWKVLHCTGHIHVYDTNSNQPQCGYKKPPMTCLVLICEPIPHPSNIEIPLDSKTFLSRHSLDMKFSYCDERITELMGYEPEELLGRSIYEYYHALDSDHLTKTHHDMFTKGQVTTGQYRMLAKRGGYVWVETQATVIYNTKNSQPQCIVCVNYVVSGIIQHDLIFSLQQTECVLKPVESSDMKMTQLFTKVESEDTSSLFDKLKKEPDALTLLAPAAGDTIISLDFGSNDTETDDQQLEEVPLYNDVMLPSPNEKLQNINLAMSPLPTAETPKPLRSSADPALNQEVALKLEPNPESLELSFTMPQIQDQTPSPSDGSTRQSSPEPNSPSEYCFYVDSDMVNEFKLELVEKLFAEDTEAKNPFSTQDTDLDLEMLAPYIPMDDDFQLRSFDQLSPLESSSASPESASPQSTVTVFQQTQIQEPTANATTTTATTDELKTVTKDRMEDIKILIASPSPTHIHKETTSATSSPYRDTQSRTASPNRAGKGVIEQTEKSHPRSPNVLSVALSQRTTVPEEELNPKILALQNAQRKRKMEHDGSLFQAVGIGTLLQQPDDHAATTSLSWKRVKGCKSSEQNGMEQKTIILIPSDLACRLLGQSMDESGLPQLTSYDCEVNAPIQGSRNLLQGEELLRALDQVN
Cytochrome P450 3A7 (Homo sapiens), sequence (P24462 whole entry, looked up): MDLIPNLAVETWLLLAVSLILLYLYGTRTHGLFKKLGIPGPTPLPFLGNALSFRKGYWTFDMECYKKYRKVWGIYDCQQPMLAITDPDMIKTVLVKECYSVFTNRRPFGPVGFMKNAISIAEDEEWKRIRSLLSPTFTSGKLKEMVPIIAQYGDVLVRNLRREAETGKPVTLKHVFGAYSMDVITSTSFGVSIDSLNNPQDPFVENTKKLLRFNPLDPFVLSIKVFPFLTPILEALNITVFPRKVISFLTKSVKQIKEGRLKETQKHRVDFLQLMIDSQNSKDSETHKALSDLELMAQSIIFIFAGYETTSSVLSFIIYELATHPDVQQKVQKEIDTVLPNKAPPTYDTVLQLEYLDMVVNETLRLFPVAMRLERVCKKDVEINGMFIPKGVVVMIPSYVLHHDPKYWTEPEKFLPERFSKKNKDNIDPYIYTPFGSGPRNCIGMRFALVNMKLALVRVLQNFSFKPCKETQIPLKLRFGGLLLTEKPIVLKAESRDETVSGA

CC(C)CCCCCCOC(=O)CCCCC(=O)OCCCCCCC(C)C
outcome [1]: inactive | outcome [2]: inactive | outcome [3]: inactive | outcome [4]: inactive | outcome [5]: inactive | outcome [6]: inactive | outcome [7]: inactive | outcome [8]: inactive | outcome [9]: inactive | outcome [10]: inactive | outcome [11]: inactive | outcome [12]: inactive | outcome [13]: inactive | outcome [14]: inactive | outcome [15]: inactive | outcome [16]: inactive | outcome [17]: inactive | outcome [18]: inactive | outcome [19]: inactive | outcome [20]: inactive

C#C[C@]1(O)CC[C@H]2[C@@H]3CCC4=CC(=O)CC[C@@H]4[C@H]3CC[C@@]21C
outcome [1]: inactive | AC50 [2]: 22.9 µM (active) | outcome [3]: inactive | outcome [4]: inactive | outcome [7]: inactive | outcome [8]: inactive | AC50 [9]: 0.299 µM (active) | AC50 [10]: 6.05 µM (active) | outcome [11]: inactive | outcome [12]: inactive | outcome [13]: inactive | outcome [14]: inactive | outcome [15]: inactive | outcome [17]: inactive | outcome [19]: inactive | outcome [20]: inactive

CC(C)(C)c1cccc(C(C)(C)C)c1O
AC50 [1]: 12.2 µM (active) | outcome [3]: inactive | outcome [4]: inactive | outcome [5]: inactive | outcome [6]: inactive | outcome [7]: inactive | outcome [8]: inactive | outcome [9]: inactive | outcome [10]: inactive | outcome [11]: inactive | outcome [12]: inactive | outcome [13]: inactive | outcome [14]: inactive | outcome [15]: inactive | outcome [16]: inactive | outcome [17]: inactive | outcome [18]: inactive | outcome [19]: inactive | outcome [20]: inactive

OCCC(F)(F)C(F)(F)C(F)(F)C(F)(F)C(F)(F)C(F)(F)F
outcome [1]: inactive | outcome [2]: inactive | outcome [3]: inactive | outcome [4]: inactive | outcome [5]: inactive | outcome [6]: inactive | outcome [7]: inactive | outcome [8]: inactive | outcome [9]: inactive | outcome [10]: inactive | outcome [11]: inactive | outcome [12]: inactive | outcome [13]: inactive | outcome [14]: inactive | outcome [15]: inactive | outcome [16]: inactive | outcome [17]: inactive | outcome [18]: inactive | outcome [19]: inactive | outcome [20]: inactive

CCC(=C(c1ccc(O)cc1)c1ccc(OCCN(C)C)cc1)c1ccccc1
AC50 [1]: 72.8 µM (active) | outcome [2]: inactive | AC50 [3]: 76.5 µM (active) | outcome [4]: inactive | AC50 [5]: 3.5 µM (active) | AC50 [6]: 92.9 µM (active) | outcome [7]: inactive | outcome [8]: inactive | outcome [9]: inactive | outcome [10]: inactive | outcome [11]: inactive | AC50 [12]: 93 µM (active) | outcome [13]: inactive | outcome [14]: inactive | AC50 [15]: 69.4 µM (active) | AC50 [16]: 83.8 µM (active) | AC50 [17]: 91.7 µM (active) | outcome [18]: inactive | AC50 [19]: 93.4 µM (active) | AC50 [20]: 67.9 µM (active)
